A selection: hits, their analogues and other compounds. The true share with any hit is near 2.2%.
SKN-1 inh = blocks SKN-1 activity in C. elegans | 0.49% of 360,000 active | inhibition, % at 21.8 µM | C. elegans VP596 Pgst-4::GFP/RFP ratio, acrylamide-induced, 24 h;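 active = interference check ratio from 0.5 to 1.5 plus GFP to RFP signal ratio inhibition reaching or exceeding a fixed threshold, cut at about 30% in these data, passing the limit was not always enough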
HGIII-sPLA2 inh = Inhibits HGIII-sPLA2 liposome hydrolysis, primary screen. Q9NZ20. QFRET BODIPY PC-A2 liposome hydrolysis, fluorescence. inhibition, % at 12.2 µM. 0.56% of 370,000 active;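 active = inhibition above mean plus 3 SD of compounds lying within the high and low control bounds, cut at about 19% in these data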;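 note: 0% = median of test compound wells and 100% = no enzyme DMSO wells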
Target sequence (Q9NZ20 whole entry, looked up): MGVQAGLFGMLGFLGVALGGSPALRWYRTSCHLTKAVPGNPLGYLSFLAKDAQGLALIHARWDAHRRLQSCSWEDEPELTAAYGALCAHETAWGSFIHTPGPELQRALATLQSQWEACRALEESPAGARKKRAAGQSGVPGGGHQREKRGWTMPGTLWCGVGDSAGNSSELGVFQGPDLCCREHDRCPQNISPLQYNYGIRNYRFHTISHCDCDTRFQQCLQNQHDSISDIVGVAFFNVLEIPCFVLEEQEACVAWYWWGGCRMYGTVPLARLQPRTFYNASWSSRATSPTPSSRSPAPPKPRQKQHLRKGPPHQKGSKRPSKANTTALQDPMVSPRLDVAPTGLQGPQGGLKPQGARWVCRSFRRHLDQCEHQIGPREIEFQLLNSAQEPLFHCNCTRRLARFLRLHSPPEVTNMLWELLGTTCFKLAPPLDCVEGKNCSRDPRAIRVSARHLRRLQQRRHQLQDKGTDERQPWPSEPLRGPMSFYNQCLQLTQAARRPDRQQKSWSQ
Efflux pump mplx = antifungal efflux pump inhibition, Nile Red retention; S. cerevisiae Candida pump triplex; inhibition, % at 10 µM; 0.44% of 330,000 active; AID 485275;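 active = plate passing quality check with inhibition over a set limit, or well fluorescence over plate mean plus 4 SD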;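 note: Nile Red retained in pooled yeast measured as flow cytometry median fluorescence; 0% = buffer negative control and 100% = Enniatin B positive control; higher means more Nile Red kept so more efflux inhibition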
Mot1-301 SUMO = inhibitors of SUMOylation pathway: yeast Mot1-301 growth rescue | AID 2716 | growth rescue, % at 18.8 µM | 1% of 320,000 active | S. cerevisiae Mot1-301 growth rescue, ATP luminescence, 38.5C; percent above DMSO median, 100 means doubled;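 active = every valid replicate shows activation above 250% relative to neutral control wells; inactive = the rest, any valid replicate at or below 250%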;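 note: OY570 slx delta 5 strain wells were the positive control but not used for scaling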
Cmpd fluor yeast = counter-screen for efflux pump inhibitors: compound fluorescence | shares compounds with Efflux pump mplx | S. cerevisiae AD/pABC3, flow cytometry | fluorescence ratio to DMSO, % at 10 µM | 4% of 1,700 active;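 active = fluorescence ratio to DMSO above its plate's cutoff, the plate mean ratio plus 5 SD, cut at about 210% in these data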;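 note: unstained yeast with no Nile Red so the signal is compound autofluorescence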
CaMdr1 efflux inh = blocks the Candida albicans Mdr1 efflux pump in yeast | shares compounds with Efflux pump mplx | S. cerevisiae AD/CaMDR1, Nile Red efflux, flow cytometry | inhibition, % at 10 µM | 1% of 1,700 active | AID 588518; in the data active = inhibition above about 26%;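 note: 0% = DMSO vehicle and 100% = reference inhibitor; higher means more Nile Red retained so more efflux inhibition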
Cdr2 pump inh = inhibitors of Candida albicans Cdr2 efflux pump; shares compounds with Efflux pump mplx; 4% of 1,700 active; AID 588520; Nile Red retention ratio vs DMSO, % at 10 µM; S. cerevisiae AD/CaCDR2, Nile Red retention, flow cytometry; in the data active = Nile Red retention ratio vs DMSO above about 190%;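 note: higher ratio means more blocking of Cdr2 efflux of the dye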
CaCdr1 efflux inh = Candida Cdr1 efflux pump inhibition | shares compounds with Efflux pump mplx | S. cerevisiae AD/CaCDR1, Nile Red efflux, flow cytometry | inhibition, % at 10 µM | 1% of 1,700 active | AID 588522;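 active = inhibition above the screen-wide mean plus twice its standard deviation, cut at about 32% in these data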
The depositor's hits bear a star; · = not tested or not shown.

SMILES	SKN-1 inh	HGIII-sPLA2 inh	Efflux pump mplx	Mot1-301 SUMO	Cmpd fluor yeast	CaMdr1 efflux inh	Cdr2 pump inh	CaCdr1 efflux inh
COc1ccc(C2=Nc3ccccc3N(C(=O)c3ccncc3)C2C(=O)NC(C)(C)C)cc1 (configuration not stated)	13.7	-2.1	·	·	·	·	·	·
CC1=C(C(=O)N(C(C)C)C(C)C)CC(CC(=O)NCCc2ccccn2)C(=O)N1Cc1ccccc1 (configuration not stated)	15.6	2.5	·	·	·	·	·	·
CN(C)CCN(C(=O)c1ccc(S(=O)(=O)N2CCc3ccccc32)cc1)c1nc2ccc(F)cc2s1	-3.3	-14.4	0.4*	-0.2	109.9	0.2	107.8	-0.1
CC1CC(C)(C)CC2(C1)NC(=O)N(CC(=O)N(C)Cc1nc3ccccc3c(=O)[nH]1)C2=O (configuration not stated)	18.1	3.2	-0.2	-2.7	·	·	·	·
Cc1ccsc1/C=N\NC(=O)c1n[nH]c2c1CCC2	3.7	7.4	11.4*	-10.8	86.5	-0.2	94.0	0.0
COc1ccc(C(C(=O)NC(C)(C)C)N(Cc2ccco2)C(=O)CCC(=O)Nc2cc(C)on2)cc1 (configuration not stated)	-3.3	-5.2	0.0	55.4	101.7	-0.5	107.2	-0.1
CCSc1cc(N2CCCC2)nc(-c2ccccc2Cl)n1	-1.9	11.0	0.0	3.7	106.2	-0.2	95.6	-0.1
CNC[C@H]1Oc2ccc(NC(=O)C3CCCCC3)cc2CC(=O)N([C@H](C)CO)C[C@@H]1C	-9.1	-1.2	0.1	-4.6	·	·	·	·
COc1cccc(-c2sc3cc(OC)c(OC)cc3c2-c2ccc(OCCN3CCCCC3)cc2)c1	6.1	·	0.7	·	98.2	-0.1	116.4	0.1
CCC(=O)N(Cc1cc(=O)[nH]c2ccccc12)c1ccccc1	-2.4	-1.3	0.0	-3.7	·	·	·	·
Cc1cc(C)cc(NC(=O)c2ccc(NC(=O)c3ccco3)cc2)c1	-24.2	-5.9	0.0	12.2	105.0	-0.3	90.9	-0.2
C[C@@H]1COc2cccc(NCCO)c2S(=O)(=O)N1	·	8.7	·	·	·	·	·	·
C#CCOCCOCCOCCNc1nc(N2CCN(C(=O)[C@H](CCCCN)n3cc([C@@H](N)CC(C)C)nn3)CC2)nc(N2CCN(C(=O)[C@H](Cc3cc4ccccc4[nH]3)n3cc([C@@H](N)CC(C)C)nn3)CC2)n1	·	-41.0	·	·	·	·	·	·
C/C(CC(=O)Nc1ccc(C)c(Cl)c1)=N\NC(=O)c1ccccn1	-7.5	-23.4	0.9	7.7	·	·	·	·
COc1ccc(CN2C(=O)C(C)Nc3ncnc(N4CCN(c5ccccc5)CC4)c32)cc1 (configuration not stated)	-6.7	-2.9	0.0	12.9	94.4	-0.1	116.5	0.0
CCC1=C(c2cc(OC)c(OC)c(OC)c2)C2(CCCC2)C(=O)O1	-5.2	-2.0	0.8*	359.9	113.5	-0.2	108.3	0.1
c1ccc(OCCNc2nc(NCC3CC3)nc3ccsc23)cc1	12.4	-11.2	·	·	·	·	·	·
Cc1c(C(=O)N/N=C/c2c(O)ccc3ccccc23)nnn1-c1nonc1N	19.7	6.7	1.0*	13.0	87.6	-0.4	94.0	0.0
CC(C)c1[nH]nc2c1C(c1cccc(C(F)(F)F)c1)N(Cc1ccccc1)C2=O (configuration not stated)	·	10.4	·	·	·	·	·	·
COc1ccc(C(=O)CC2(O)C(=O)N(CN3CCOCC3)c3ccc(Br)cc32)cc1 (configuration not stated)	·	-7.9	·	·	·	·	·	·
CC(C)c1ccc(N=c2c([N+](=O)[O-])nn(-c3ccc4c(c3)OCCO4)n2O)cc1	17.7	11.2	0.0	12.1	·	·	·	·
COc1ccc(OC)c(S(=O)(=O)Nc2ccc3c(c2)C(=O)OC3)c1	5.1	-5.6	-0.1	13.3	·	·	·	·
Cc1occc1C(=O)NCc1cccc(CNC(=O)c2ccoc2C)c1	-2.0	·	0.3*	204.9	100.3	-0.3	111.6	0.0
Cn1ncc(Cl)c1C(=O)Nc1sc2c(c1C(N)=O)CCC2	31.8	8.1	0.0	42.1	92.1	-0.2	98.5	0.0
CN(c1ccc(NC(=O)CCc2cn(Cc3ccc(Br)cc3)c3ccccc23)cc1)c1ccccn1	·	9.1	·	·	·	·	·	·

Screens deposited in PubChem by several laboratories.
